Some test systems named below: HCT-15 colon; HT29 colon; SNB-75 CNS; SNB-19 CNS; U251 CNS; PC-3 prostate; SK-MEL-5 melanoma; UACC-62 melanoma; LOX IMVI melanoma; SK-MEL-2 melanoma; EKVX NSCLC; SN12C renal; UO-31 renal; TK-10 renal; ACHN renal; CAKI-1 renal; A498 renal; CCRF-CEM leukemia; MOLT-4 leukemia; SK-MEL-28 melanoma.
Common to all, as to assay: NCI-60 one-dose screen, 48 h (100 = growth as untreated, 0 = no growth, -100 = all killed)
Common to all, as to conditions: 10 µM unless noted

Data on eight molecules can be found in PubChem BioAssay (NCI).

SMILES strings stand for the structures. The panel holds about 83,000 compounds, 20% with a hit somewhere; the sample as a whole holds those more often.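 Interpretation: 100, growth as untreated; towards 0, rising growth inhibition; 0, no net growth; 0 to -100, cell death. Compounds scoring below 10 were considered active.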 Unmarked numbers belong to inactive results. Calls of active or inactive are those of the source.

As for `O=C(OCc1ccc2cccc(O)c2n1)N1CCN(C(=O)c2cc3cc(F)ccc3[nH]2)CC1`, the growth in the assay with HCT-15 colon was -36.4% (active); with HT29 colon it was -70.4% (active); in the assay on SNB-75 CNS it was -45.2% (active); in the assay with SNB-19 CNS, 47.1%; in the assay with U251 CNS, -87.2% (active); in the assay with PC-3 prostate, -43.9% (active). Besides, the growth was -79.6% (active) with SK-MEL-5 melanoma; -93.8% (active) with UACC-62 melanoma; -91.8% (active) with LOX IMVI melanoma; -59.7% (active) in the assay with SK-MEL-2 melanoma; -87.8% (active) in the assay with EKVX NSCLC; -90.8% (active) in the assay with SN12C renal. Besides, the growth is -100% (active) in the assay on UO-31 renal; -97.1% (active) in the assay on TK-10 renal; -99.8% (active) in the assay on ACHN renal; -97.8% (active) with CAKI-1 renal; 17.5% in the assay with A498 renal; 3.76% (active) with CCRF-CEM leukemia. Besides, the growth with MOLT-4 leukemia was -16.9% (active).

Consider `O=C(CSc1nc2ccc([N+](=O)[O-])cc2[nH]1)Nc1ccc(F)cc1`, for which the growth in the assay on HCT-15 colon is 64.9%; with HT29 colon, 71.6%; in the assay on SNB-75 CNS, 51.1%; in the assay on SNB-19 CNS, 69.2%; with U251 CNS it was 45.7%; with PC-3 prostate, 54.9%. In addition, the growth with SK-MEL-5 melanoma was 32.5%; in the assay on UACC-62 melanoma, 25.1%; in the assay with LOX IMVI melanoma it was 64.8%; in the assay with SK-MEL-28 melanoma, 61.8%; with SK-MEL-2 melanoma it was 63.6%; in the assay with EKVX NSCLC, 56.5%. Besides, the growth in the assay with SN12C renal was 55.6%; in the assay on UO-31 renal, 38.2%; in the assay with TK-10 renal, 77.1%; in the assay with ACHN renal, 68.5%; with CAKI-1 renal it was 45.5%; with A498 renal, 29.5%. Moreover, the figures for the growth with CCRF-CEM leukemia and with MOLT-4 leukemia were 53.3% and 54.2%, respectively.

On to `CC(C)(C)n1cc(-c2ccnc(NCCCNS(=O)(=O)c3ccc(F)cc3)c2)c(-c2cccc(F)c2)n1`, for which the growth with HCT-15 colon was 5.18% (active); with HT29 colon, 6.93% (active); in the assay on SNB-75 CNS, 85%; in the assay on SNB-19 CNS, 72.7%; in the assay on U251 CNS, 45.5%; in the assay with PC-3 prostate, 46.1%. For the same molecule, the growth in the assay on SK-MEL-5 melanoma is 33.7%; in the assay on UACC-62 melanoma, 72.7%; in the assay with LOX IMVI melanoma it was 33.7%; with SK-MEL-2 melanoma, 88.4%; in the assay on EKVX NSCLC, 57.3%; in the assay on SN12C renal, 66.5%. Besides, the growth in the assay on UO-31 renal is 50.3%; in the assay with TK-10 renal, 97.7%; in the assay with ACHN renal it was 61.4%; in the assay with CAKI-1 renal, 53.6%; with A498 renal it was 70.2%; with CCRF-CEM leukemia, 49.1%. Also, the growth in the assay with MOLT-4 leukemia is 41.7%.

Take `CCOC(=O)c1cc(C(=O)c2cc(OC)c(OC)c(OC)c2)n2ccc(-c3ccncc3)cc12`: the growth in the assay on HCT-15 colon is 99.4%; in the assay with HT29 colon, 91.5%; with SNB-75 CNS it was 88.8%; in the assay on SNB-19 CNS it was 94.4%; in the assay on U251 CNS, 93.2%; with PC-3 prostate it was 75.2%. Also, the growth in the assay on SK-MEL-5 melanoma was 82.8%; in the assay on UACC-62 melanoma, 98.4%; in the assay with LOX IMVI melanoma it was 99%; with SK-MEL-28 melanoma, 110%; in the assay on SK-MEL-2 melanoma, 86.5%; in the assay on EKVX NSCLC, 101%. For the same molecule, the growth in the assay on SN12C renal was 97.8%; in the assay on UO-31 renal it was 70.3%; with TK-10 renal, 100%; with ACHN renal, 99.8%; with CAKI-1 renal it was 84.5%; in the assay on A498 renal, 85.6%. Moreover, the growth was 90% in the assay on CCRF-CEM leukemia and 115% in the assay on MOLT-4 leukemia.

Consider `CCOC(=O)C(=Cc1cccc(Br)c1)C(=O)OCC`, for which the growth was 15.1% with HCT-15 colon; 18% in the assay with HT29 colon; 13.2% with SNB-75 CNS; 50.9% in the assay on SNB-19 CNS; 26.8% with U251 CNS; 40.8% in the assay on PC-3 prostate. The growth in the assay with SK-MEL-5 melanoma is 50.3%; in the assay with UACC-62 melanoma it was 44.2%; with LOX IMVI melanoma it was -8.96% (active); in the assay with SK-MEL-2 melanoma it was 31.7%; with EKVX NSCLC, 61.1%; in the assay with SN12C renal it was 34.8%. In addition, the growth is 52.4% with UO-31 renal; 58.5% in the assay on TK-10 renal; 27.7% in the assay with ACHN renal; 59.4% in the assay with CAKI-1 renal; 95.1% in the assay on A498 renal; 11.7% in the assay with CCRF-CEM leukemia. In addition, the growth in the assay with MOLT-4 leukemia is 16.6%.

For `Cc1ccccc1/C=C1\CN(C(=O)OC(C)(C)C)C/C(=C\c2ccccc2C)C1=O`, the growth is 1.66% (active) with HCT-15 colon; -26.4% (active) in the assay on HT29 colon; 53.4% with SNB-75 CNS; 39.1% in the assay with SNB-19 CNS; 0.0873% (active) in the assay with U251 CNS; 21.9% with PC-3 prostate. Besides, the growth was 83% in the assay on SK-MEL-5 melanoma; 28.7% with UACC-62 melanoma; -62.4% (active) in the assay with LOX IMVI melanoma; 55.5% with SK-MEL-28 melanoma; 86.4% in the assay on SK-MEL-2 melanoma; 55.6% in the assay with EKVX NSCLC. The growth was -6.85% (active) in the assay on SN12C renal; 31.9% with UO-31 renal; 30.3% in the assay on TK-10 renal; -21.7% (active) with ACHN renal; 28.8% with CAKI-1 renal; 84.8% in the assay on A498 renal. Further, the growth is 2.95% (active) in the assay on CCRF-CEM leukemia and 10.8% in the assay on MOLT-4 leukemia.

On to `CC(C)(C)n1cc(-c2ccnc(NCCNS(=O)(=O)c3cccc(F)c3)c2)c(-c2ccccc2)n1`, for which the growth in the assay on HCT-15 colon was 62.5%; in the assay with HT29 colon, 41.4%; with SNB-75 CNS, 85.2%; in the assay with SNB-19 CNS, 89.3%; in the assay on U251 CNS, 67.5%; in the assay on PC-3 prostate, 80.3%. Also, the growth with SK-MEL-5 melanoma is 72.3%; with UACC-62 melanoma it was 81.7%; with LOX IMVI melanoma, 85.1%; in the assay with SK-MEL-2 melanoma it was 105%; in the assay on EKVX NSCLC it was 70.6%; with SN12C renal it was 90.1%. Moreover, the growth is 67% in the assay on UO-31 renal; 105% in the assay with TK-10 renal; 99.5% with ACHN renal; 90.4% in the assay on CAKI-1 renal; 27.1% in the assay with A498 renal; 93.8% in the assay on CCRF-CEM leukemia. For the same molecule, in the assay on MOLT-4 leukemia, the growth is 74.4%.

`O=C(CCc1nnc(Cn2cnc3nc[nH]c3c2=O)o1)c1nc2ncccc2[nH]1`: the growth in the assay on HCT-15 colon was 104%; in the assay with HT29 colon it was 92%; in the assay with SNB-75 CNS, 92.5%; in the assay on SNB-19 CNS, 94.6%; with U251 CNS it was 101%; with PC-3 prostate, 105%. Also, the growth in the assay with SK-MEL-5 melanoma is 104%; in the assay with UACC-62 melanoma it was 94.3%; with LOX IMVI melanoma, 88.1%; in the assay with SK-MEL-2 melanoma, 103%; in the assay on EKVX NSCLC it was 102%; in the assay on SN12C renal, 95.1%. The growth in the assay on UO-31 renal was 80.8%; in the assay with TK-10 renal it was 96.9%; with ACHN renal it was 105%; in the assay on CAKI-1 renal, 92.2%; in the assay with A498 renal, 94.8%; with CCRF-CEM leukemia, 90.5%. In addition, the growth in the assay with MOLT-4 leukemia is 103%.
